Each structure is given as a SMILES string. Hit rate of the full screen: of about 320,000 compounds, about 2,100 (0.66%) were called active. Another 53% or so got no clear call; they are omitted. Calls follow the shape of the dose curve; as a rule, active = well fitted inhibition curve with a large enough effect in the signal ratio, with a control signal flat (not every such curve was filed as active); inconclusive = small, poorly fitted or top-dose-only effect, or effect the other way, or a change in a side signal; inactive = flat fitted curve, though single readings scatter; the % refers to the signal ratio. This excerpt belongs to a sample that is enriched for actives.

Consider 47 compounds from PubChem BioAssay AID2685 (National Center for Advancing Translational Sciences (NCATS), 2010).
Potency is read from the fitted curve at half-maximal effect.

The test can be described thus: qHTS Assay for Lipid Storage Modulators in Drosophila S3 Cells.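 As to cell number change: cells counted by Cell Tracker Red CMTPX staining in the red channel.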 As to lipid storage change, negative = inhibition: % is scaled to controls: 0 for no effect and ±100 for the full control effect. The note with it: BODIPY lipid droplet fluorescence, 18-24 h, cells fed with added oleic acid; cell number change: measured here: cell count max response; series mostly up to 46.1 µM; lipid storage change, negative = inhibition: at the top concentration. The procedure, abridged: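 Drosophila S3 cells loaded with oleic acid (400 uM, as added) and compounds at several concentrations; lipid droplets imaged by 488-nm laser-scanning cytometry, 500–530 nm intensity and object ratio to cell channel. Percent activity normalized to 20 uM Triacsin C.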
(In general: In qHTS, concentration-response curves come from the screen itself.)
With `Cc1cc(-n2nc(C)cc2C)n2nc(C)c(-c3ccc(Cl)cc3)c2n1`, the call was inactive and the cell number change is 1.87%.

With `Nc1c(-c2ccccc2)sc2ccc3ccccc3[n+]12`, the Potency is 1.3 µM (active) and the cell number change was 7.96%.

As for `Cc1nc(NS(=O)(=O)c2ccccc2)sc1NC(=O)Nc1ccc(Cl)cc1`, the “lipid storage change, negative = inhibition” value is 7.91% (inactive) and the cell number change is 3.01%.

For `O=C(Cn1cncn1)NCc1cccc2ccccc12`, the “lipid storage change, negative = inhibition” value is 5.26% (inactive) and the cell number change was -12.1%.

On to `CN(C)S(=O)(=O)c1ccc(C(=O)NCCSc2ccc(Br)cc2)cc1`, for which the “lipid storage change, negative = inhibition” value is 19% (inactive) and the cell number change was 20%.

With `Cc1cc(-n2cnnn2)cc(C)c1S(=O)(=O)N(C)c1ccccc1`, the Potency was 10.3 µM (active) and the cell number change is 1.61%.

Turning to `CC(C)COc1ccccc1C(=O)NC(CO)C(=O)O` (centres undefined), the “lipid storage change, negative = inhibition” value was 10% (inactive) and the cell number change was -5.46%.

On to `CC(C)c1nc2ccccc2n1CCC(=O)O`, for which the Potency was 16.4 µM (active) and the cell number change was found to be -4.05%.

Consider `COc1cc(/C=C(\C#N)C(=O)NCc2cccs2)ccc1O`, for which the “lipid storage change, negative = inhibition” value is -8.42% (inactive) and the cell number change turned out to be -0.911%.

In the case of `Cc1cccc(OCCC(=O)OCC(=O)N2CCc3ccccc32)c1`, the “lipid storage change, negative = inhibition” value is 0.68% (inactive) and the cell number change is 16.2%.

Consider `CC(C)=CC(O)C/C(C)=C/COc1ccc2ccc(=O)oc2c1` (centres undefined), for which the “lipid storage change, negative = inhibition” value is 5.31% (inactive) and the cell number change is -2.96%.

On to `O=C(O)C1CCCN1C(=O)Oc1ccccc1` (centres undefined), for which the Potency was 23.1 µM (active) and the cell number change is 0.79%.

On to `CCNC(=O)CN(CCc1ccccc1)S(C)(=O)=O`, for which the “lipid storage change, negative = inhibition” value is -19.8% (inactive) and the cell number change turned out to be -1.75%.

With `CC(=O)c1cccc(NC(=O)Nc2ccc(C(=O)N3CCCC3)cc2)c1`, the “lipid storage change, negative = inhibition” value was -1.01% (inactive) and the cell number change was 14.3%.

On to `Cc1cc(C)cc(N(CCC(=O)Nc2nnc(C)s2)S(=O)(=O)c2ccc(Cl)cc2)c1`, for which the “lipid storage change, negative = inhibition” value is 13.3% (inactive) and the cell number change was -5.03%.

For the compound `Cc1cc(C)n(CCCN2C(=O)c3cccc4cccc(c34)C2=O)n1`, the result was inactive.

Turning to `COc1ccc(C(C)N2CC34C=CC(O3)C(C(=O)OCC(C)C)C4C2=O)cc1` (centres undefined), the call was inactive and the cell number change was -0.854%.

On to `CCCn1c(SCC(=O)Nc2nnc(C)s2)nnc1-c1ccoc1C`, for which the compound was classed as inactive and the cell number change was -14%.

On to `O=C(c1ccccc1)N1CCN(CC(O)COC2CCCCC2)CC1` (centres undefined), for which the “lipid storage change, negative = inhibition” value is 0.0284% (inactive) and the cell number change was 4.36%.

For `COC(=O)COc1ccc(NC(=O)Cn2nc(-c3ccccc3)c3ccccc3c2=O)cc1`, the outcome was inactive and the cell number change amounted to 0.0736%.

In the case of `CCCCNCC1C(Oc2ccc(Cl)cc2)C(=O)N1c1ccccc1C` (centres undefined), the “lipid storage change, negative = inhibition” value is -32% (inactive).

With `Cc1cc(C)cc(C(=O)N2CC(C)OC(C)C2)c1` (centres undefined), the “lipid storage change, negative = inhibition” value is -3.57% (inactive) and the cell number change was 20.2%.

For `COc1ccc(CN(CC2CCC(C(=O)O)CC2)C(=S)Nc2cc(C)cc(C)c2)cc1` (centres undefined), the “lipid storage change, negative = inhibition” value was 6.11% (inactive) and the cell number change was found to be -1.54%.

Consider `COc1ccc(-c2csc3ncnc(N4CCN(c5ccc(OC)cc5)CC4)c23)cc1`, for which the “lipid storage change, negative = inhibition” value is -11.7% (inactive) and the cell number change was 11.5%.

In the case of `CC(=O)Nc1cccc(C(=O)NC(C)c2ccc(S(N)(=O)=O)cc2)c1` (centres undefined), the Potency was 1.64 µM (active) and the cell number change was 21.3%.

Take `COc1ccccc1CN1CCN(Cc2nc(Cc3ccccc3)no2)CC1`: the compound was classed as inactive and the cell number change amounted to -11.2%.

On to `Cc1c(Br)cc(C(=O)O)c(C)c1C`, for which the Potency was 25.9 µM (active) and the cell number change was -29.4%.

`Cn1c2c(c(=O)n(C)c1=O)C(NC(=O)c1ccco1)(C(F)(F)F)C(=O)N2` (centres undefined): the “lipid storage change, negative = inhibition” value is 9.46% (inactive) and the cell number change was 6.96%.

On to `Cc1ccc2nsnc2c1NC(=O)c1cccc([N+](=O)[O-])c1`, for which the “lipid storage change, negative = inhibition” value is 19.5% (inactive) and the cell number change was 3.04%.

As to `CC(=O)c1ccc(N(CC(=O)NC2CCCCC2)C(=O)c2csnn2)cc1`, the “lipid storage change, negative = inhibition” value was -2.57% (inactive) and the cell number change was -0.427%.

As to `O=S(=O)(c1cccc(C(F)(F)F)c1)N1CCCC1c1cccnc1` (centres undefined), the “lipid storage change, negative = inhibition” value is 9.53% (inactive) and the cell number change was 4.77%.

Consider `CCC(=O)Nc1ccc(S(=O)(=O)Nc2c(NC)c3ccccc3oc2=O)cc1`, for which the Potency was 18.4 µM (active) and the cell number change turned out to be 8.07%.

For `O=C(CCc1nnc2n(Cc3ccc(Cl)cc3)c(=O)c3ccccc3n12)NCCCN1CCOCC1`, the compound was classed as inactive.

Take `OCCC1CN(Cc2nc3c(s2)CCCC3)CCN1Cc1ccccc1` (centres undefined): the “lipid storage change, negative = inhibition” value is 8.62% (inactive) and the cell number change worked out at 17.4%.

For `Cn1c(=O)c2c(nc(CN3CCN(C(=O)c4ccco4)CC3)n2Cc2ccccc2)n(C)c1=O`, the compound was classed as inactive.

`Cn1c(=O)c2c(nc(NCc3ccco3)n2CCc2ccccc2)n(C)c1=O`: the Potency was 11.6 µM (active) and the cell number change was -22.9%.

In the case of `S=c1[nH]nc(COc2ccc3ccccc3c2)o1`, the “lipid storage change, negative = inhibition” value was 7.14% (inactive) and the cell number change was -7.51%.

In the case of `O=C(NC1CCCC1)C(c1ccsc1)N(C(=O)Cc1cccs1)c1ccc(F)cc1` (centres undefined), the “lipid storage change, negative = inhibition” value was -14.8% (inactive) and the cell number change was -21.2%.

For the compound `COC(C[C@H](O)[C@H](C)[C@H](O)COCc1ccccc1)OC`, the “lipid storage change, negative = inhibition” value is -0.509% (inactive) and the cell number change was found to be 11.5%.

Take `O=C(Nc1ccccn1)c1sc2cccc(F)c2c1Cl`: the “lipid storage change, negative = inhibition” value was 1.57% (inactive) and the cell number change is 9.28%.

Consider `COc1ccc(S(=O)(=O)N(C)CC(=O)NCc2ccc3c(c2)OCO3)cc1`, for which the Potency was 2.06 µM (active) and the cell number change amounted to 16.1%.

With `COc1ccc(CNc2nc(-c3ccccc3)nc3ccccc23)cc1OC`, the call was inactive and the cell number change is -4.67%.

As to `S=C1NCCOCCOCCOCCN1`, the “lipid storage change, negative = inhibition” value is -10.2% (inactive) and the cell number change stood at -10.7%.

As for `Cc1cc(NC(=O)c2cccc(F)c2)no1`, the “lipid storage change, negative = inhibition” value was -3.93% (inactive) and the cell number change was 9.9%.

On to `CC(NC(=O)c1ccccc1)C(=O)NC1=NCCS1` (centres undefined), for which the “lipid storage change, negative = inhibition” value was -13.9% (inactive) and the cell number change is -3.51%.

For the compound `Cc1ccc(SCc2ccc(C(=O)NCc3cccnc3)cc2)cc1`, the “lipid storage change, negative = inhibition” value is -18.4% (inactive) and the cell number change was determined as 5.01%.

Regarding `CCN(CC)c1ccc(/C=C(/C#N)c2nc3ccccc3[nH]2)c(OC(C)C)c1`, the Potency is 3.66 µM (active).
